High-throughput results: PubChem BioAssay, National Center for Advancing Translational Sciences (NCATS)
Shiga toxin inh = A qHTS for Small Molecule Inhibitors of Shiga Toxin; AID 2315, 2010; Vero cells, Shiga toxin protein synthesis inhibition reporter; 290,000 compounds, 9.2% hits; inhibition, % at 38.7 µM; in the data active = inhibition mostly above about 28%, no sharp cut-off; inactive = mostly below about 43%; note: 0% is about no effect
HCV inhibitor = qHTS Assay for Inhibitors of Hepatitis C Virus (HCV). Huh7.5.1 HCVcc-Cre infection, luciferase reporter, 44 h. Potency, µM (doses to about 41.8 µM), inactives show top-dose activity change, negative = inhibition, actives largely listed as inhibitors. 340,000 compounds, 3.4% hits. AID 651820, 2012; note: potency is the fitted concentration of half-maximal effect; % is set by controls: 0 for no effect and ±100 for the full control effect
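Cells (1,000/well) were plated 4 h before compound, then infected with HCVcc-Cre virus (~0.5 moi). After 44 h further culture, infection was read as luciferase luminescence following a 15 min substrate incubation at room temperature.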
Cycloheximide cs = Cycloheximide Counterscreen for Small Molecule Inhibitors of Shiga Toxin; max response, %; 300,000 compounds, 12% hits; cell reporter, cycloheximide protein synthesis inhibition counterscreen; AID 2314, 2010; in the data active = max response mostly above about 13%, no sharp cut-off; inactive = mostly below about 14%; note: read at 38.3 µM for the half of the compounds with a filed dose; 0% is about no effect
HCMV antiviral = qHTS Assay for inhibitors of the human cytomegalovirus (HCMV) | HFF cells, HCMV-luciferase reporter, 72 h; hits give low values | activity change, negative = inhibition, % at 57.5 µM | 410,000 compounds, 4.5% hits; in the data active = activity change below about -60%; inconclusive = no clear call, values can overlap the other calls; inactive = above about -39%; note: % is set by controls: 0 for no effect and ±100 for the full control effect
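Screen run at 2 compound doses on HFFs infected with reporter HCMV, MOI 1 PFU/cell. Luciferase activity from cell lysates at 72 h post infection gave inhibition relative to buffer-only and Salinomycin wells.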
Pf growth 48h = Primary qHTS for delayed death inhibitors of the malarial parasite plastid, 48 hour incubation. 310,000 compounds, 5.9% hits. Potency, µM (doses to about 28.7 µM), without a hit: at the top dose activity change, negative = inhibition, usual class: inhibitors. P. falciparum luciferase growth in erythrocytes, 48 h. AID 504832, 2011; note: potency is the fitted concentration of half-maximal effect; % is set by controls: 0 for no effect and ±100 for the full control effect
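Here the parasites carry a stable luciferase gene and grow inside erythrocytes in Albumax-based RPMI medium with compound for one erythrocytic cycle. Activity is scored as loss of luminescent signal.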
Pf growth 96h = Primary qHTS for delayed death inhibitors of the malarial parasite plastid, 96 hour incubation | P. falciparum luciferase reporter growth, 96 h | Potency, µM (top dose mostly 28.7 µM), for the others: at the highest dose activity change, negative = inhibition, hits mostly inhibitors | 320,000 compounds, 6.9% hits | AID 504834, 2011; note: potency is the fitted concentration of half-maximal effect; % is set by controls: 0 for no effect and ±100 for the full control effect
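Infected RBCs, 2% Hct / 0.05% parasitemia final; luciferase-reporter P. falciparum; cpd 96 h, 37 C, 5% CO2; luciferase detection reagent; luminescence.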
Numbers without * were called inactive; i = inactive; ? = inconclusive; / = no result shown; ! = not active in a repeat; [ ] = dose if it differs, or a comment. A selection: hits, their analogues and other compounds. The true share with any hit is near 21%. Unless noted, calls come from the whole dose curve; as a rule, active = well fitted inhibition curve with a large enough effect; inconclusive = small, poorly fitted or top-dose-only effect, or another doubt; inactive = no such curve, though single readings can be large or run the other way.

SMILES	Shiga toxin inh	HCV inhibitor	Cycloheximide cs	HCMV antiviral	Pf growth 48h	Pf growth 96h
CSc1nc(N)n2nc(C)cc2n1	/	/	/	4	/	/
Cc1ccc(C(=O)N2CCN(c3ccc(N4CCOCC4)nn3)CC2)cc1C	/	10%[8.37 µM]	/	-24	-15%	5.2µM*
O=C1C=C(c2cccc(O)c2)C[C@@H](c2ccc(F)cc2)C1	/	-17%	/	14	?	?
Cn1c(=O)oc2cc(S(=O)(=O)N3CCCC(C(=O)Nc4ccc(Br)cc4F)C3)ccc21 (stereo not given)	/	/	/	-18	/	/
Cc1cccc(CN2[C@H](CO)C=CS2(=O)=O)c1	/	/	/	2	/	/
CC1=NN(Cc2ccccc2)C(=O)/C1=C\c1ccc(N(C)C)cc1	32*	17%	31*	?	-1%	-5%
CCOC(=O)N1CC=C2C(C#N)=C(N)C(C#N)(C#N)[C@H](c3ccc(OCC)c(OCC)c3)[C@H]2C1	23	?	1	19	5.2µM*	8%
Cc1cc(Cl)ccc1NC(=O)CCN1C(=O)NC(C)(C)C1=O	/	3%	/	4	?	-23%
CCOC(=O)c1ccc(NC(=S)N2CCCC(C)C2)cc1 (stereo not given)	62*	-2%	13*	?	-3%	?
Nn1c(SCC(=O)Nc2cccc(C(F)(F)F)c2)nncc1=O	-2	11%	-2	1	?	-1%
Cc1ccc(C)c(Nc2nc(N)c3ccccc3n2)c1	73*	-6%	26*	-14	46%[5.75 µM]	88%
N#CCC(=O)N/N=C/c1c2ccccc2cc2ccccc12	-2	?	8	-2	0%	7%
Cc1cc(NS(=O)(=O)c2ccc(NC(=O)Cc3ccc([N+](=O)[O-])cc3)cc2)nc(C)n1	/	-24%	/	14	/	/
Cc1cccc(CN2CC34C=CC(CC3S2(=O)=O)O4)c1 (stereo not given)	38	/	27	/	/	/
CC(C)(C)c1ccc(O)c(/C=N\O)c1	53*	5%	18*	59	59%	/
OCCC1CN(Cc2nc3ccccc3s2)CCN1C1CCCC1 (stereo not given)	-4	14%	8	27	9%	?
COc1cccc(/C=C/c2nc(C#N)c(N3CCC(C(N)=O)CC3)o2)c1	/	/	/	-2	/	/
CCCCCCCC(=O)N1CCN(c2cc3c(cc2F)c(=O)c(C(=O)O)cn3CC)CC1	-5	8%	-2	?	?	?
Cc1cccc(NC(=O)Cn2c(=O)n(Cc3ccco3)c(=N)c3c4c(sc32)COC(C)(C)C4)c1	-10	?	-3	53	/	8.3µM*
O=C(O)c1cccc(Nc2nc(-c3cccnc3)nc3ccccc23)c1	11	18%	-1	-30	4%	?
CC(C)c1ccc(NC(=O)C2Cc3c(-c4cccc(F)c4)ccnc3O2)cc1 (stereo not given)	/	/	/	-76*	/	/
CCOC(=O)c1[nH]c2ccc(OC)cc2c1NC(=O)CN1CCc2ccccc2C1	-15	?	1	?	?	12µM*
Cc1ccc(NS(=O)(=O)c2cccc(C(=O)NCC3CCCO3)c2)cc1 (stereo not given)	/	?	/	-6	?	-5%
CC(=O)C1=C(C)OC(N)=C(C#N)C1c1cccc2ccccc12 (stereo not given)	2	-11%	-3	85	1%	5%
Cc1ccccc1/C=C\c1nc2ccccc2c(=O)[nH]1	89*	10µM*	46*	47	?	0%
SMILES	Shiga toxin inh	HCV inhibitor	Cycloheximide cs	HCMV antiviral	Pf growth 48h	Pf growth 96h
C=CCc1c(C)nc2ccc(C(=O)OCC)cc2c1Cl	41*	-23%	10	-8	-21%	i
C/C(=N\NC(=O)c1ccc(C)cc1C)c1ccc2c(c1)Nc1ccccc1S2	40*	3.5µM*	30*	0	5%	-13%
Cc1cccc(CNc2nc3cnc(-c4cccc(F)c4)cc3n2C)c1	/	/	/	17	/	/
Cc1cccc(C)c1NC(=O)c1csc([C@@H]2O[C@H](CO)[C@H](O)[C@H](O)[C@H]2O)n1	/	/	/	-29	/	/
O=C(Cc1cccc2ccccc12)NCCOc1ccccc1F	-4	0%	-1	-63*	-8%	34%
C=C(C)C(=O)Nc1cccc(C2=NOC3(C2)C[C@@H](C(N)=O)N(C(=O)[C@H]2CCC(=O)N2)C3)c1 (stereo not given in full)	-6	?	-1	3	52%	74%
C/C(CC(=O)Nc1ccccc1C#N)=N\NC(=O)c1ccncc1	39	12%	12	?	-19%	23%
Cn1c(=O)[nH]c(=O)c2c1nc(Br)n2Cc1cccc(Br)c1	-6	?	0	-82*	-18%	?
O=C(/C=C/c1ccccc1)NC(NC(=S)Nc1cccc(O)c1)C(Cl)(Cl)Cl (stereo not given)	12	?	8	-21	?	-1%
O=C1Cc2ccccc2N1c1ccccc1	-7	11%	-2	-30	/	/
CCc1ccc2oc(C(=O)Nc3nonc3C)c(C)c2c1	106*	?	36*	?	-46%	64%
Cc1ccc(C(C(=O)NC2CCCCC2)N2CCOCC2)cc1 (stereo not given)	-9	-1%	2	?	16%	10µM*
COc1ccc(-c2cc(C(=O)Nc3ccc(C(N)=O)cc3)c3ccccc3n2)cc1	65*	?	16*	-16	-28%	?
COCCCNC(=O)CN(CCc1ccccc1)S(=O)(=O)c1ccc(C)cc1	1	-3%	-4	?	?	?
CCN1CCN(c2ncc3c(n2)CCN(CC(C)C)C3)CC1	/	/	/	-8	/	/
O=C(CSc1cccc[n+]1[O-])c1cc(Cl)ccc1Cl	78*	?	28*	7	?	0.83µM*
COc1cccc(-c2c(-c3cc(OC)cc(OC)c3)n(C)c3ccc(-c4ccc5[nH]ccc5c4)cc23)c1	/	?	/	-35	5.9µM*	?
Cc1cc(NC(=O)c2nn(C)c(C)c2[N+](=O)[O-])no1	18	6%	-2	2	12%	31%
Cc1cc(C)c(NC(=O)CSc2nnc3[nH]c(=O)cc(C)n23)c(C)c1	/	/	/	67	/	/
C/C(=N\Nc1ccc(F)cc1)c1ccncc1	34	16%	24*	-8	21%	6%
O=S(=O)(Nc1ccc(-c2cn3ccccc3n2)cc1)c1ccccc1	87*	7%	28*	-4	6%	62%
COc1cc(OC)cc(C(=O)NCC(=O)OCc2nc3ccccc3s2)c1	113*	21%	36*	38	i	290%
